# From PubChem BioAssay (Tox21)
# “And” between values parts separate entries of the source, which are not always exact repeats. Equal entries are not always repeated. Records with an inconclusive call do not appear. Entries that show only a call come without a potency. Some structures have more than one record in an assay (separate samples or runs), and their calls can disagree. The source made the active and inactive calls. Unless noted, calls come from the whole dose curve; as a rule, active = well fitted curve in the direction sought with a large enough effect in the repeat runs; inconclusive = weak or mixed curves; inactive = no such curve, though single readings can be large; an effect the other way counts as inactive or inconclusive.
# What was measured:
# [1] = target: Acetylcholinesterase (Homo sapiens) (UniProt P22303); experiment: Acetylcholinesterase (AChE) small molecule antagonists: fluorescence cell-based qHTS assay (AID 1347398; calls by dose curve; note: nearly all actives have a fitted effect of over 50% in size); conditions: SH-SY5Y cells; Potency: AChE activity; series mostly up to 115 µM
# How it was run: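 Cells (SH-SY5Y) attached overnight, were dosed with compound or DMSO vehicle for 30 min at 37 C, and then incubated 40 min at room temperature with acetylthiocholine and Thiolite Green; green fluorescence indexed AChE activity.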
# [2] = target: Acetylcholinesterase (Homo sapiens) (UniProt P22303); experiment: Acetylcholinesterase (AChE) small molecule antagonists: enzyme-based qHTS assay with human liver microsomes (AID 1347399; calls by dose curve; note: nearly all actives have a fitted effect of over 60% in size; note: potency is the fitted concentration of half-maximal effect); conditions: Potency: qHTS inhibition; series mostly up to 115 µM
# How it was run: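 Recombinant human AChE (50 mU/mL in the enzyme mix) and human liver microsomes (0.25 mg/mL final) were preincubated with compound and NADPH (0.25 mg/mL final) for 30 min at 37 C. Acetylthiocholine/DTNB was then added; thiocholine was read colorimetrically after 10 min at room temperature.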
# [3] = target: Cytochrome P450 2C19 (Homo sapiens) (UniProt P33261); experiment: Cytochrome P450 Family 2 Subfamily C Member 19 (CYP2C19) small molecule antagonists: luciferase reporter qHTS assay (AID 1671197); conditions: P450-Glo CYP2C19 enzyme, luciferin luminescence, 1 h; series mostly up to 115 µM; note: nearly all actives have a fitted effect of over 65% in size; note: potency is the fitted concentration of half-maximal effect
# How it was run: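 Inhibition of CYP2C19 was scored from loss of luminescence in a P450-Glo proluciferin substrate assay, NADPH-started and run 1 h at 37C, with ketoconazole as positive control.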
# [4] = target: Cytochrome P450 2C9 (Homo sapiens) (UniProt P11712); experiment: Cytochrome P450 Family 2 Subfamily C Member 9 (CYP2C9) small molecule antagonists: luciferase reporter qHTS assay (AID 1671198); conditions: P450-Glo CYP2C9 enzyme assay, luciferin luminescence; series mostly up to 115 µM; note: nearly all actives have a fitted effect of over 50% in size; note: potency is the fitted concentration of half-maximal effect
# How it was run: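 P450-Glo proluciferin substrate with CYP2C9 enzyme; 10 min RT preincubation, then NADPH regeneration 1 h at 37C; luciferin detection reagent 20 min RT, luminescence in relative luminescence units.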
# [5] = target: Cytochrome P450 1A2 (Homo sapiens) (UniProt P05177); experiment: Cytochrome P450 Family 1 Subfamily A Member 2 (CYP1A2) small molecule antagonists: luciferase reporter qHTS assay (AID 1671199); conditions: P450-Glo CYP1A2 enzyme, luciferin luminescence, 1 h; series mostly up to 115 µM; note: nearly all actives have a fitted effect of over 50% in size; note: potency is the fitted concentration of half-maximal effect
# How it was run: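 Steps: enzyme-substrate mix dispensed; test compounds and furafylline control pinned in; 10 min room temperature; NADPH regeneration solution added, 1 h; reaction stopped with luciferin detection reagent; luminescence read after 20 min.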
# [6] = target: Voltage-gated inwardly rectifying potassium channel KCNH2 (Homo sapiens) (UniProt Q12809); experiment: Human Ether-a-go-go-Related Gene (hERG) channel small molecule antagonists: fluorescence cell-based qHTS assay (AID 1671200); conditions: hERG-U2OS cells, FluxOR thallium flux fluorescence; series mostly up to 76.8 µM; note: nearly all actives have a fitted effect of over 50% in size; note: potency is the fitted concentration of half-maximal effect
# How it was run: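 U2OS cells expressing the channel were plated at 1000 cells/well, incubated overnight at 37 C, then loaded with FluxOR II thallium-sensitive dye for 1 h at room temperature in the dark, with a further 10 min at room temperature before stimulation.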
# [7] = target: Cytochrome P450 2D6 (Homo sapiens) (UniProt P10635); experiment: Cytochrome P450 Family 2 Subfamily D Member 6 (CYP2D6) small molecule antagonists: luciferase reporter qHTS assay (AID 1671196); conditions: P450-Glo CYP2D6 enzyme assay, luciferin luminescence, 1 h; series mostly up to 115 µM; note: nearly all actives have a fitted effect of over 50% in size; note: potency is the fitted concentration of half-maximal effect
# How it was run: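 Test chemicals meet CYP2D6 plus proluciferin substrate (10 min, RT); NADPH regenerating solution then drives turnover for 1 h. Detection reagent halts the reaction; luminescence measured after 20 min.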
# [8] = target: Cytochrome P450 3A4 (Homo sapiens) (UniProt P08684); experiment: Cytochrome P450 Family 3 Subfamily A Member 4 (CYP3A4) small molecule antagonists: luciferase reporter qHTS assay (AID 1671201); conditions: P450-Glo CYP3A4 enzyme, luciferin luminescence, 1 h; series mostly up to 115 µM; note: nearly all actives have a fitted effect of over 50% in size; note: potency is the fitted concentration of half-maximal effect
# How it was run: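 P450-Glo CYP3A4 system with proluciferin substrate; compounds preincubated 10 min RT with enzyme-substrate mix, then NADPH regeneration added for 1 h RT. Detection reagent 20 min, luminescence read as relative luminescence units.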
# Chain of Cytochrome P450 3A4 (Homo sapiens) (P08684 whole entry, looked up): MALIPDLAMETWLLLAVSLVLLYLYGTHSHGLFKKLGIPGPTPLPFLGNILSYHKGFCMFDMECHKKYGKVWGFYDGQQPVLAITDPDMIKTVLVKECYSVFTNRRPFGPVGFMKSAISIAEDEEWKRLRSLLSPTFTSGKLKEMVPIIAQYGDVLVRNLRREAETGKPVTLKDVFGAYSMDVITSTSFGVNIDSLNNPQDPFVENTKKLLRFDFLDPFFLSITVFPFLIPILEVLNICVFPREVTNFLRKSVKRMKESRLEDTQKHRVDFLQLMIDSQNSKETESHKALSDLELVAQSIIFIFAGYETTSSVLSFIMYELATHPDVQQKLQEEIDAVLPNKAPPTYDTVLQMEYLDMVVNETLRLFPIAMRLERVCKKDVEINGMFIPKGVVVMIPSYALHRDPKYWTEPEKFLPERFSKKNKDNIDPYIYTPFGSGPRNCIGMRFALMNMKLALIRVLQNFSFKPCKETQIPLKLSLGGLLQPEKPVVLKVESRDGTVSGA
# Chain of Cytochrome P450 2C9 (Homo sapiens) (P11712 whole entry, looked up): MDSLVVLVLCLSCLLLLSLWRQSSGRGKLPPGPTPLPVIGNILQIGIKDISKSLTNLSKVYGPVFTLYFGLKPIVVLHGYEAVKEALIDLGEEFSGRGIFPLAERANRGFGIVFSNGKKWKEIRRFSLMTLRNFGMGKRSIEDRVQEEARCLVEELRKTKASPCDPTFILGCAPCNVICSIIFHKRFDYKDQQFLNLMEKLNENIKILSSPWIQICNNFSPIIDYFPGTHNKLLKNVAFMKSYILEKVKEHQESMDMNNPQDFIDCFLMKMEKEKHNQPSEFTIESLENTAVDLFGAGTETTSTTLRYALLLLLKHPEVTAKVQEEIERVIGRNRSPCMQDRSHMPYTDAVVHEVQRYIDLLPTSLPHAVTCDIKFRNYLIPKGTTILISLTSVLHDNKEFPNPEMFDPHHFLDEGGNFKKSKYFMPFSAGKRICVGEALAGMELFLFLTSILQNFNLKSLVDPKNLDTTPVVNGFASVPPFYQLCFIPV
# Chain of Acetylcholinesterase (Homo sapiens) (P22303 whole entry, looked up): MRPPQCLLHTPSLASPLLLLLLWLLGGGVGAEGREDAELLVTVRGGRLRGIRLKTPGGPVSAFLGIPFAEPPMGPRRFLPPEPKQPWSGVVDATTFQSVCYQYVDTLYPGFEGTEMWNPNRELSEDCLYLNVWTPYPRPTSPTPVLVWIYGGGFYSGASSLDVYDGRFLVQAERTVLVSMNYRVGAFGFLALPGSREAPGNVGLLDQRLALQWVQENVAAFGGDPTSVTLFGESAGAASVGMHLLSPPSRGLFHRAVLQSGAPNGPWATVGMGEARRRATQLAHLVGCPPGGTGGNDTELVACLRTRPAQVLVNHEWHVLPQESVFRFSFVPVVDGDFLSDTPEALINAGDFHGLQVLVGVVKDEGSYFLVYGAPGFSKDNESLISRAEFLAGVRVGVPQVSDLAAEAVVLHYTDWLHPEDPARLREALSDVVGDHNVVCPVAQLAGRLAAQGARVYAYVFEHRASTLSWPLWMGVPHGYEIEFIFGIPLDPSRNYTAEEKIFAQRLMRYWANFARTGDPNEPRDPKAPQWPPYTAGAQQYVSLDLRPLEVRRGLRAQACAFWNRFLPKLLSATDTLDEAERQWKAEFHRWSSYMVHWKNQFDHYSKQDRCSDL
# Chain of Cytochrome P450 2D6 (Homo sapiens) (P10635 whole entry, looked up): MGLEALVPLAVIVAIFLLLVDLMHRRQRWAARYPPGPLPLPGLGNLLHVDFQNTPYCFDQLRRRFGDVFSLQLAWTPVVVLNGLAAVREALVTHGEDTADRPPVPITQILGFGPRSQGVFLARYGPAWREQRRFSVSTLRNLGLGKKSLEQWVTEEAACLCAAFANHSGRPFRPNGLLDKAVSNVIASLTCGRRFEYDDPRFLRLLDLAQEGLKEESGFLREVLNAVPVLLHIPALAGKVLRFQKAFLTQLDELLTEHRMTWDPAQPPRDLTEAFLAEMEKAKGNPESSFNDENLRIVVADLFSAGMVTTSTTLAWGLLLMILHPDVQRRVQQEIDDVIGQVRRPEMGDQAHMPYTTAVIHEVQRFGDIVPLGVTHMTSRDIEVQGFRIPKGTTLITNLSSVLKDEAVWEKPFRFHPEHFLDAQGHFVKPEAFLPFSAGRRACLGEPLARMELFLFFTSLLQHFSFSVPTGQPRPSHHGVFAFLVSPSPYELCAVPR
# Chain of Cytochrome P450 2C19 (Homo sapiens) (P33261 whole entry, looked up): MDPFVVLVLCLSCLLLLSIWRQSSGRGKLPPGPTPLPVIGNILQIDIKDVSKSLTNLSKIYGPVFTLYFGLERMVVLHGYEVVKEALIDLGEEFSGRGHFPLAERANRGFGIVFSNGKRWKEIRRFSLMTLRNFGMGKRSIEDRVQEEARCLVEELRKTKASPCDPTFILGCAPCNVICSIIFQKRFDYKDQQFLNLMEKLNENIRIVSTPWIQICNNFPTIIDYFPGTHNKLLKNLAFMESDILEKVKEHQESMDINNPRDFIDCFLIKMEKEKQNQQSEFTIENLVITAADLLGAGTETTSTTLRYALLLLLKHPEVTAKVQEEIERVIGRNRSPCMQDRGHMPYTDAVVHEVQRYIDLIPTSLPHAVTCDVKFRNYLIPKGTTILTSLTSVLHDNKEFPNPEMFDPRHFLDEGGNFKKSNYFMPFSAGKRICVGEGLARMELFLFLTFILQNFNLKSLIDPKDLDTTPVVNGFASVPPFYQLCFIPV
# Chain of Cytochrome P450 1A2 (Homo sapiens) (P05177 whole entry, looked up): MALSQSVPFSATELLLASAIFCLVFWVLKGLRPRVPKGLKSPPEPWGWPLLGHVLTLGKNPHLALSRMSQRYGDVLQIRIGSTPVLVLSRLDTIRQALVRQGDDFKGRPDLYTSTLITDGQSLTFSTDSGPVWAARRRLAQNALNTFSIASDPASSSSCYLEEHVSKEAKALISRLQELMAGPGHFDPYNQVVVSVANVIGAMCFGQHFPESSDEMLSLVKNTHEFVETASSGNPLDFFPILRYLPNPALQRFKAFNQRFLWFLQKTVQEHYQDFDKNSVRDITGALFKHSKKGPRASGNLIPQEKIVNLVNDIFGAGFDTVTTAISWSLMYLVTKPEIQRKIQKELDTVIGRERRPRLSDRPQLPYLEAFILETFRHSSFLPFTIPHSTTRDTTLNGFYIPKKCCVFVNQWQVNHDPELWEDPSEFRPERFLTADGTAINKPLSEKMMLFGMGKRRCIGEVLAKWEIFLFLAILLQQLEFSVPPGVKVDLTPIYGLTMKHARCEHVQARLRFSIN
# Chain of Voltage-gated inwardly rectifying potassium channel KCNH2 (Homo sapiens) (Q12809 whole entry, looked up): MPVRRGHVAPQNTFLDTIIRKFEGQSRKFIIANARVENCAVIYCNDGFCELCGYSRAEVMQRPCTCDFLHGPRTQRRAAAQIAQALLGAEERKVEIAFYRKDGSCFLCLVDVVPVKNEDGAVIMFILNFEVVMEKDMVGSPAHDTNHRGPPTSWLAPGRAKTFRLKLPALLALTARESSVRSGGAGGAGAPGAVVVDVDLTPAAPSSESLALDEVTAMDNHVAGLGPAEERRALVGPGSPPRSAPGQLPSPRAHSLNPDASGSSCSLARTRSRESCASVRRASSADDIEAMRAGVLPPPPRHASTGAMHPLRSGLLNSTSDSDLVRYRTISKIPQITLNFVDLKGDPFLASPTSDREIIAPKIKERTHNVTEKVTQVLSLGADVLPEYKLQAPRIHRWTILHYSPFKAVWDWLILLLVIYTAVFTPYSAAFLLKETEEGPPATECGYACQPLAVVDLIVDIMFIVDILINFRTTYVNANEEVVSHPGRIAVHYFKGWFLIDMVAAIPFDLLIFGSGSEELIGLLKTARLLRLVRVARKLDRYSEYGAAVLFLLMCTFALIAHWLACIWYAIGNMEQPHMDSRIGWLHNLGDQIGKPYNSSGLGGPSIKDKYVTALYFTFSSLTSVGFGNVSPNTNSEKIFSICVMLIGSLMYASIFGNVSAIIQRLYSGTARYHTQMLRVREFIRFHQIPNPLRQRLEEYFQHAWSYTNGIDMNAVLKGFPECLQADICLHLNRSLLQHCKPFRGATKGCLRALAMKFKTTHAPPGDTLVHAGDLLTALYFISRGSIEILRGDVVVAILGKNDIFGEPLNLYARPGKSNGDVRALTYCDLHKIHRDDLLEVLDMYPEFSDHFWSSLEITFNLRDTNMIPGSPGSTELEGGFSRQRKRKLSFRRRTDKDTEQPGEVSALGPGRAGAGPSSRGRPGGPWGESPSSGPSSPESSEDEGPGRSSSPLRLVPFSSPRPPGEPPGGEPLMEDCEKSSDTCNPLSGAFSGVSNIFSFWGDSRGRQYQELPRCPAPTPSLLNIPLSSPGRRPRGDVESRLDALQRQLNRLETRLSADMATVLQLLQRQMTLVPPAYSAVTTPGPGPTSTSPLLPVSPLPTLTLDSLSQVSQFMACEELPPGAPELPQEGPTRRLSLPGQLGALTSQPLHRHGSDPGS
SMILES,Potency [1],Potency [2],Potency [3],Potency [4],Potency [5],Potency [6],Potency [7],Potency [8]
CC1=C(C(=O)Nc2ccccc2)SCCO1,inactive,inactive,36.2 µM (active) and 22.4 µM (active),11.2 µM (active),12.8 µM (active) and 12.6 µM (active),inactive,,
C[N+](C)(C)C,,inactive,inactive,inactive,inactive,,inactive,
Cl,,,,,,inactive,,
[CH3][Sn]([Cl])([Cl])[Cl],,inactive,inactive,inactive,inactive,inactive,32.4 µM (active) and inactive,inactive
O=P(OCCCl)(OCCCl)OCCCl,,inactive,70.4 µM (active),,35.3 µM (active) and 35.6 µM (active),inactive,inactive,inactive
ClCc1ccccn1,,inactive,78.1 µM (active) and inactive,inactive,inactive,inactive,39.2 µM (active),inactive
CC(C)Nc1ccc(Nc2ccccc2)cc1,,inactive,3.16 µM (active) and 3.99 µM (active),501 nM (active) and 1.12 µM (active),35.5 µM (active) and 35.6 µM (active),24.4 µM (active),8.91 µM (active) and 10 µM (active),12.6 µM (active) and 28.3 µM (active)
Nc1ncn[nH]1,,inactive,inactive,inactive,inactive,inactive,inactive,inactive
CC(C)(O)C#N,,inactive,75.3 µM (active) and 39.9 µM (active),42.4 µM (active),inactive and 39.9 µM (active),inactive,inactive,inactive
COP(=S)(OC)SCn1nnc2ccccc2c1=O,,inactive,1.1 µM (active) and 894 nM (active),5.53 µM (active) and 3.99 µM (active),27.7 µM (active) and 28.3 µM (active),inactive,55.3 µM (active) and 39.9 µM (active),7.81 µM (active) and 11.2 µM (active)
C[N+](C)(C)CC(=O)[O-],,inactive,inactive,inactive,inactive,inactive,inactive,inactive
[Cl-].[Cl-].[Cl-].[Fe+3],,,,,,inactive,,
Cc1cc(Cl)ccc1N=CN(C)C,,,79.6 µM (active) and inactive,inactive,22.4 µM (active) and 28.3 µM (active),inactive,35.6 µM (active),inactive
CS(=O)(=O)NC(=O)c1cc(Oc2ccc(C(F)(F)F)cc2Cl)ccc1[N+](=O)[O-],,inactive,inactive and 79.6 µM (active),19.3 µM (active) and 17.8 µM (active),inactive,inactive,inactive,inactive
Nc1ccc([N+](=O)[O-])cc1N,,inactive,25.2 µM (active),39.9 µM (active) and 63.3 µM (active),35.6 µM (active) and 31.7 µM (active),inactive,inactive and 71 µM (active),35.6 µM (active) and inactive
CCOP(=O)(O)OCC (tested in a mixture with another compound),,inactive,79 µM (active),inactive and 55.9 µM (active),79 µM (active),inactive and 6.12 µM (active),40.3 µM (active) and 886 nM (active),inactive and 55.9 µM (active)
COP(=O)(NC(C)=O)SC (stereo unspecified),,inactive,71.1 µM (active) and inactive,inactive,,inactive,inactive,inactive
CCNCC,,,inactive,inactive,inactive and 28.3 µM (active),inactive,inactive,
CC1(C)Cc2cccc(O)c2O1,,inactive,inactive,inactive,,inactive,inactive,
CCCCSP(=O)(SCCCC)SCCCC,,5.51 µM (active) and 5.03 µM (active),7.78 µM (active) and 2.52 µM (active),8.73 µM (active) and 3.17 µM (active),21.9 µM (active) and 12.6 µM (active),inactive,,

SMILES,Potency [1],Potency [2],Potency [3],Potency [4],Potency [5],Potency [6],Potency [7],Potency [8]
O=S(=O)(O)C(F)(F)C(F)(F)C(F)(F)C(F)(F)C(F)(F)C(F)(F)C(F)(F)C(F)(F)F,,inactive,42.6 µM (active) and 22.4 µM (active),537 nM (active) and 502 nM (active) and 423 nM (active),inactive and 50.2 µM (active),inactive,inactive,inactive
C=C(C)C#N,,inactive,inactive,inactive,inactive,inactive,inactive,
CCCCOCC1CO1 (stereo unspecified),,63.7 µM (active) and inactive,inactive,inactive,inactive,inactive,inactive,inactive
COP(=S)(OC)Oc1ccc(S(=O)(=O)N(C)C)cc1,,inactive,79.6 nM (active) and 55 nM (active),356 nM (active) and 490 nM (active),31.7 µM (active) and inactive,inactive,35.6 µM (active),7.96 µM (active) and 6.92 µM (active)
CCOP(=S)(OCC)SCSC(C)(C)C,,40.2 µM (active) and 56.4 µM (active),9.01 µM (active) and 3.17 µM (active),32 µM (active) and 14.2 µM (active),39.9 µM (active),inactive,inactive,12.7 µM (active) and 7.1 µM (active)
O=NN1CCOCC1,,inactive,inactive,inactive,inactive,inactive,inactive,
CC1(C)C(C(=O)OC(C#N)c2cccc(Oc3ccccc3)c2)C1(C)C (stereo unspecified),,inactive,9 µM (active) and 22.4 µM (active),11.3 µM (active) and 7.96 µM (active),,inactive,inactive,
C[C@]12CC[C@H]3[C@@H](CCC4=CC(=O)CC[C@@H]43)[C@@H]1CC[C@@H]2O,,inactive,39.6 µM (active) and 8.71 µM (active),inactive,inactive,inactive,inactive,inactive
NN=C(N)N,,,44.8 µM (active) and inactive,inactive,31.7 µM (active) and 27.5 µM (active),inactive,inactive,inactive
COc1ccc(O)c(C(C)(C)C)c1,,inactive,7.99 µM (active) and 5.64 µM (active),25.3 µM (active) and 31.7 µM (active),39.9 µM (active),inactive,,
c1ccc2c(c1)Nc1ccccc1S2,,inactive,2.24 µM (active) and 8.71 µM (active),inactive,731 nM (active) and 645 nM (active),inactive,inactive,
N#CCCCCC#N,,inactive,72.5 µM (active) and inactive,inactive,,inactive,inactive,
N#Cc1c(Cl)c(Cl)c(Cl)c(C#N)c1Cl,,inactive,17.5 µM (active) and 22.4 µM (active),5.53 µM (active) and 5.64 µM (active),984 nM (active) and 1 µM (active),inactive,34.9 µM (active) and inactive,984 nM (active) and 1.26 µM (active)
O=C1C(Cl)=C(Cl)C(=O)c2ccccc21,,79.9 µM (active) and 31.7 µM (active),7.99 µM (active) and 5.64 µM (active),5.04 µM (active) and 4.48 µM (active),17.9 µM (active) and 8.94 µM (active),21.9 µM (active),17.9 µM (active) and 17.8 µM (active),17.9 µM (active) and 17.8 µM (active)
N#Cc1cccnc1,,inactive,38.8 µM (active) and inactive,,inactive,inactive,inactive,inactive
COc1ccc(CO)cc1,,,,,,inactive,,
CN(C)c1ccccc1,,inactive,29 µM (active) and 41.6 µM (active),inactive,,inactive,inactive,32.5 µM (active) and inactive
CCCCOC(=O)COC(=O)c1ccccc1C(=O)OCCCC,,inactive,7.93 µM (active) and 11.2 µM (active),6.3 µM (active) and 7.1 µM (active),11.2 µM (active) and 20 µM (active),,,
CNC(=O)Oc1cccc2c1OC(C)(C)C2,,5.14 µM (active) and 1.59 µM (active),72.5 µM (active),,,inactive,inactive,
Clc1ccc(C(Cl)(Cl)Cl)cc1,,inactive,inactive and 28.3 µM (active),inactive,inactive,inactive,inactive,
